# Bioassay records as filed in PubChem BioAssay.
# The list is not random: actives were taken first. Their share in the collection is about 32%.
# CYP2C9 inh: human CYP2C9 inhibition. inhibition, % at 5 µM. actives 20% (n = 96,000). AID 777. P11712. CYP2C9 Supersomes, luciferin-H conversion, luminescence;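 active means blocking of liver enzyme CYP2C9 beyond about 50% at 5 µM, limit read from the data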
# Target sequence (P11712 whole entry, looked up): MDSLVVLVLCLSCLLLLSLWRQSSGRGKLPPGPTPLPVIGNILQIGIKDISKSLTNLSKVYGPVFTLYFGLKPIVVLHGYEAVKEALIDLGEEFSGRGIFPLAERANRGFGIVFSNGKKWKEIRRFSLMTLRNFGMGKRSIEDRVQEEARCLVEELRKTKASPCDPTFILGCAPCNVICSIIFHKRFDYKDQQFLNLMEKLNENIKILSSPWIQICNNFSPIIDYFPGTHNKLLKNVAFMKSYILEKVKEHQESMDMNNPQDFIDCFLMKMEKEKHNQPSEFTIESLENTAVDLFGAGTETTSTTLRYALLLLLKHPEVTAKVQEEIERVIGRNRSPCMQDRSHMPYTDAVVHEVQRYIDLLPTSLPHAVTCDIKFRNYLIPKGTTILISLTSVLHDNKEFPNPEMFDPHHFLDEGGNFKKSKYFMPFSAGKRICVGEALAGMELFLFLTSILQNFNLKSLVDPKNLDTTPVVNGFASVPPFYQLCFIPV
# PostGolgi ctrl: yeast control strain growth, post-Golgi counter-screen; efflux-deficient yeast background strain, growth absorbance A615, 16 h; inhibition, % at 10 µM; actives 5% (n = 98,000); AID 738
# CYP2C19 activ: increases human CYP2C19 enzyme activity. P33261. activation factor at 5 µM. AID 1025. recombinant CYP2C19, luciferin-H EGE luminescence; stronger effect = higher value; 0 = fully inhibited enzyme, 1 = untreated enzyme. 96,000 tested, under 10 active;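 active means activation factor of at least 2 at 5 µM in the primary screen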;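 further: 0 = wells with 2.5 mM tranylcypromine and 1 = vehicle-only wells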
# CYP2C19 inhib: human CYP2C19 inhibition; P33261; CYP2C19 Supersomes, luciferin-H EGE luminescence, 30 min; inhibition, % at 5 µM; actives 21% (n = 96,000);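 active means CYP2C19 inhibition above a set limit at 5 µM in the primary screen, cut at about 50% in these data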;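 further: plate controls were negative control wells for no effect and 2.5 mM tranylcypromine positive control for full effect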
# PostGolgi yeast: growth inhibition of a yeast mutant, post-Golgi transport screen; post-Golgi transport phenotypic cell assay; AID 739; actives 0.9% (n = 98,000); inhibition, % at 10 µM;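 further: yeast cells grown in 1536-well plates; yeast grown about 18 h at 30C before absorbance read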
# CYP2C9 activ: activators of human CYP2C9; recombinant CYP2C9, luciferin-H conversion, luminescence; stronger effect = higher value; factor 1 = untreated enzyme, 0 = blocked; activation factor at 5 µM; actives 1.4% (n = 96,000); AID 1024;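 active means activation factor of 2 or more for CYP2C9 at a 5 µM dose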;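 further: 0 = sulfaphenazole-blocked wells and 1 = vehicle-only wells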
# Numbers without * were called inactive; . = no result shown. Unless noted, no stated cut-off is given here; in the data, active means inhibition above about 30%; inactive means the rest.
SMILES,CYP2C9 inh,PostGolgi ctrl,CYP2C19 activ,CYP2C19 inhib,PostGolgi yeast,CYP2C9 activ
COc1ccc(/C(O)=C2/C(=O)C(=O)N(Cc3cccnc3)C2c2ccncc2)cc1F (centres undefined),43,-6,1,0,4,0.6
CCS(=O)(=O)Nc1cccc(C2=NN(S(=O)(=O)c3ccccc3)C(c3cccs3)C2)c1 (centres undefined),67*,2,0.5,50*,9,0.3
Clc1ccc(CO/N=C/c2c(-c3ccccc3)nc3n2CCS3)c(Cl)c1,65*,18,0.9,12,23,0.4
Cc1nn(Cc2ccccc2)c2c1C(c1ccncc1)C(C#N)=C(N)O2 (centres undefined),100*,.,0.1,92*,.,0
Cc1sc2ncnc(NCC(c3ccco3)N(C)C)c2c1C (centres undefined),.,3,.,.,-7,.
Cc1ccc(-c2nnn(CC(=O)N(c3ccccc3F)C(CC(C)C)C(=O)NCC3CCCO3)n2)cc1 (centres undefined),45,10,0.8,24,-29,0.5
CCN(CC)CCn1c(=S)[nH]c2cc3c(cc2c1=O)OCO3,8,2,1,1,-1,0.9
Cc1ccc(Nc2nc(N)nc(CN3CCN(c4ccccc4)CC3)n2)cc1Cl,60*,30*,0.8,20,16,0.4
O=C(c1ccc(Cl)cc1)N1CCC(O)(CSc2ccccc2)CC1,40,21,0.5,54*,-6,0.6
COc1ccc(CNC(=O)CN2C(=O)C3CCCN3c3ncc(Cl)cc32)cc1 (centres undefined),52*,-10,0.2,82*,1,0.5
O=C(COCc1nc2ccccc2c(=O)[nH]1)NC1CCCC1,19,2,0.6,38,1,0.8
CCN(CC)CCCN(Cc1cc2cc3c(cc2[nH]c1=O)OCCO3)C(=O)Nc1ccccc1,14,-1,1,0,1,0.9
O=C(CSc1nnnn1C1CCCCC1)Nc1nc2c(s1)CCCC2,34,12,0.2,78*,18,0.7
COc1cc(NC(=O)c2ccco2)c(OC)cc1NC(=O)CCC(=O)Nc1cccc(C)c1C,35,3,0.8,20,-1,0.7
CCCC(=O)O[C@H]1C[C@@H](C)N(C(=O)c2ccccc2)c2ccc(C)cc21,63*,39*,0.4,58*,-2,0.4
O=C(CSc1nnnn1-c1ccccc1)CSc1nnnn1-c1ccccc1,72*,20,0,98*,8,0.3
COc1ccccc1CN(Cc1nc2ccccc2c(=O)[nH]1)C(=O)Nc1ccc(C)cc1,34,31*,0.7,26,4,0.7
CC1CCC(NC(=O)c2cc3c(=O)n(C)c4ccccc4c3n2C)CC1 (centres undefined),-74,20,0.7,29,1,1.7
Cc1cc(C)nc(SCC(=O)Nc2ccc(S(=O)(=O)N3CCCCC3)cc2)n1,75*,16,0.5,49,-11,0.2
Cc1ccc(Oc2nccc(-c3ccc(Cl)cc3)n2)cc1,24,5,0.5,53*,7,0.8
Cc1cc(C)n(C(=O)c2ccc(NC(=O)C3CC3)cc2)n1,-122,8,1,2,0,2.2*
O=C(O)c1cccc(S(=O)(=O)Nc2ccccc2Cl)c1,-13,-12,1,1,6,1.1
COc1ccc(/C=N/NC(N)=S)cc1OC(=O)c1cccc2ccccc12,58*,65*,0.7,29,-17,0.4
O=C(O)CSc1nc2ccc(Cl)cc2[nH]1,2,17,1.2,-19,4,1
O=C(CN(C(=O)Cn1nnc(-c2ccccc2F)n1)c1cccc2c1CCCC2)NCc1ccccc1,96*,18,0.8,23,1,0
SMILES,CYP2C9 inh,PostGolgi ctrl,CYP2C19 activ,CYP2C19 inhib,PostGolgi yeast,CYP2C9 activ
CCOC(=O)N1CCN(C(=O)CN(Cc2ccccc2)S(=O)(=O)c2ccc(OC)c(C)c2)CC1,27,30*,0.4,64*,-5,0.7
CSCC[C@H](Nc1ncnc2sc(C)c(C)c12)C(=O)O,83*,-3,1.1,-7,-2,0.2
O=C(c1ccco1)N(Cc1cc2ccccc2[nH]c1=O)C1CCCCC1,54*,25,0.9,13,-4,0.5
O=C(Nc1ccc2nc(-c3ccco3)[nH]c2c1)c1ccco1,-30,-9,1,5,3,1.3
COC(=O)/C(=C\Nc1ccc(Cl)c2ccccc12)c1ncc(C(F)(F)F)cc1Cl,76*,-11,0.7,33,7,0.2
CCOc1c2ccc(C(=O)NCCCCc3ccccc3)cc2nn1CC,31,1,0.7,29,-17,0.7
CCCCCn1c(C(Cc2ccccc2)NC(=O)COC)nc2ccccc21 (centres undefined),42,25,0.4,63*,-3,0.6
COC(=O)c1ccccc1NC(=O)c1cccs1,-26,14,1,-1,-1,1.3
COc1ccc(C(=O)CSc2nnc(-c3ccc(C)cc3)o2)cc1,50,2,0.6,44,3,0.5
CC(=O)c1cccc(NC(=O)N2CCCC2C(=O)Nc2cc(C)ccc2C)c1 (centres undefined),45,5,1,1,-3,0.5
CCN(CC)CCN1C(=O)C(=O)/C(=C(/O)c2ccc(OC)cc2)C1c1ccco1 (centres undefined),-2,-3,1.1,-8,15,1
CC(CC#CCN1CCOCC1)OCCC#N (centres undefined),3,-4,1.1,-11,12,1
CC(=O)c1sc(-c2c(C)nc3sccn23)nc1C1CCCC1,36,.,0.9,14,.,0.6
FC(F)(F)c1cc(-c2ccccc2)nc(NCC2CCCO2)n1 (centres undefined),19,18,0.9,10,-4,0.8
CCN1CCN(C(c2cc(OC)c(OC)c(OC)c2)c2nnnn2C(C)C)CC1 (centres undefined),-6,-2,0.9,7,-2,1.1
COC(=O)C1=C(C)NC(=O)NC1c1cc(Cl)ccc1OC (centres undefined),16,18,1.1,-5,1,0.8
COc1ccc(NC(=O)NS(=O)(=O)c2ccc(C)cc2)c(OC)c1,92*,-4,0.7,27,-3,0.1
COCCN1C(=O)c2oc3ccccc3c(=O)c2C1c1cccc(O)c1 (centres undefined),43,32*,0.4,55*,6,0.6
Cc1ccccc1Cn1c2ccccc2c2cnn(CC(=O)N3CCN(c4ccccc4)CC3)c(=O)c21,37,42*,0.4,62*,0,0.6
COCCNS(=O)(=O)c1cccc2cccnc12,-56,2,0.9,9,2,1.6
Cc1cc(C)nc(SCC(=O)Oc2ccc3oc(=O)cc(C)c3c2)n1,-152,1,1,0,-1,2.5*
